Screening data: PubChem, National Center for Advancing Translational Sciences (NCATS)
HT1080 IDH1KD tx: qHTS for induction of synthetic lethality in tumor cells producing 2HG: qHTS for the HT-1080-IDH1KD cell line | actives 2% (n = 360,000) | HT-1080 IDH1 knockdown viability, ATP luminescence, 48 h | Potency, µM (titrated, usually from 46.1 µM), usual class: cytotoxic | AID 686971, 2013
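Cytotoxicity counter-line: IDH1KD HT-1080, 48 h, CellTiter-Glo. Curves classed by r2, magnitude and activity.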
KB-V1 MDR tox: qHTS assay for MDR1-selective chemotherapeutics: Primary screen using the drug-selected MDR subline cells KB-V1; actives 3.4% (n = 400,000); Potency, µM (titrated, usually from 46.1 µM), usual class: cytotoxic; KB-V1 MDR cells viability, CellTiter-Glo, 72 h; note: nearly all actives have a fitted effect of over 60% in size
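Compound-treated KB-V1 multidrug-resistant cells, 72 h, 37 degrees C; viability by CellTiter-Glo. Fitted qHTS curves give the values.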
KB-3-1 tox: qHTS assay for MDR1-selective chemotherapeutics: Primary screen using the parental adenocarcinoma cell KB-3-1; Potency, µM (series often up to 46.1 µM), actives largely listed as cytotoxic; KB-3-1 viability, CellTiter-Glo ATP luminescence, 72 h; actives 1.4% (n = 400,000); AID 1347075, 2019; note: nearly all actives have a fitted effect of over 60% in size
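Here the drug-naive KB-3-1 line serves as comparator for MDR sub-line selectivity; cells received compound titrations, 72 h at 37 °C, then CellTiter-Glo readout.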
HT1080-NT tox: qHTS for induction of synthetic lethality in tumor cells producing 2HG: qHTS for the HT-1080-NT fibrosarcoma cell line; actives 1.6% (n = 360,000); Potency, µM (doses to about 46.1 µM), usual class: cytotoxic; AID 686970, 2013; HT-1080-NT fibrosarcoma viability, CellTiter-Glo ATP luminescence, 48 h;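 note: NT is the 2HG producing partner of a matched IDH1 knockdown line; nearly all actives have a fitted effect of over 55% in size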
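Compounds were tested in concentration-response format on HT-1080-NT cells for 48 hours at 37 degrees C. Cell viability came from CellTiter-Glo luminescence; curves were classified by r2, response magnitude and activity.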
Each line names hits and unclear results; the compound was inactive in the other large screens; ! = not confirmed by another sample. Compounds with a hit are over-represented: about 5.7% of the library has one in this group of screens. Calls come from the whole dose curve; as a rule, active = well fitted curve in the direction sought with a large enough effect; inconclusive = small, poorly fitted or top-dose-only effect, or another doubt; inactive = no such curve, though single readings can be large; an effect the other way counts as inactive or inconclusive.

C=CCNC(=O)/C(=C\c1ccco1)NC(=O)c1ccco1	none
Cc1ccccc1OCc1nnc(SCc2cc(=O)[nH]c3ccccc23)o1	none
COc1cc(CN(C)Cc2cc(=O)n3ccsc3n2)ccc1OC(F)F	KB-V1 MDR tox 13µM
COc1ccc(-c2cc(C(F)(F)F)c3c(N)c(C(=O)NCCSC)sc3n2)cc1	none
Cc1ccc(C)c(S(=O)(=O)c2nnn3c2nc(NC(C)C)c2sccc23)c1	KB-V1 MDR tox inconclusive (no result: HT1080 IDH1KD tx, HT1080-NT tox)
Cc1cccc(C(C)C)c1NC(=O)c1ccc2c(c1)CCN2S(C)(=O)=O	none (no result: HT1080 IDH1KD tx, HT1080-NT tox)
Cc1nc(SCc2nc3ccccc3[nH]2)c2oc3ccccc3c2n1	HT1080 IDH1KD tx inconclusive
O=C(CCCn1c(=S)[nH]c2ccc(Br)cc2c1=O)NCc1ccccn1	none
Cc1ccc(NC(=O)c2cc(S(=O)(=O)Nc3ccc(C)cc3)cs2)cc1	KB-V1 MDR tox 4.1µM, KB-3-1 tox inconclusive
Cc1ccc2ccc[n+](Cc3ccccc3)c2c1	KB-3-1 tox 5.17µM
O=C(C=P(c1ccccc1)(c1ccccc1)c1ccccc1)c1ccccc1-c1ccccc1C(=O)C=P(c1ccccc1)(c1ccccc1)c1ccccc1	HT1080 IDH1KD tx 7.31µM, KB-3-1 tox inconclusive, HT1080-NT tox 13µM
COCCn1c(C)cc(C(=O)CSc2nc(C)nc3sc4c(c23)CCC4)c1C	KB-V1 MDR tox 2.6µM, KB-3-1 tox inconclusive
CCCCCOc1ccc(C(=O)C(c2ccccc2)N2CCOCC2)cc1 (configuration not stated)	KB-V1 MDR tox inconclusive
COc1ccc2c(c1)-c1c(sn(-c3ccc(OC)c(OC)c3)c1=S)C(C)(C)N2	HT1080 IDH1KD tx 18.4µM, HT1080-NT tox inconclusive
COc1cc(/C=N/NC(=O)CCn2c3ccccc3c3ccccc32)cc(OC)c1OC	KB-V1 MDR tox 4.61µM
Cc1ccccc1OCc1nnc(SCc2cc(=O)[nH]c3ccccc23)n1-c1ccccc1	KB-V1 MDR tox 16.4µM, KB-3-1 tox inconclusive
CC(c1ccccc1)N1C(=O)C2C3CCC(C3)C2C1=O (configuration not stated)	none
CCN(CC)S(=O)(=O)c1ccc2c(c1)N(CC(=O)Nc1ccc(F)cc1F)C(=O)C1CCCN21 (configuration not stated)	none (no result: HT1080 IDH1KD tx, HT1080-NT tox)
O=C1C(=O)N(C2CCN(C(=O)c3ccccc3F)CC2)CCN1Cc1ccc(F)cc1	KB-V1 MDR tox inconclusive (no result: HT1080 IDH1KD tx, HT1080-NT tox)
CSc1ccc(OC2CCN(Cc3ccccc3)CC2)cc1	KB-V1 MDR tox 16µM
O=C(CSCc1ccccc1Br)N/N=C/c1ccc2c(c1)OCO2	KB-V1 MDR tox inconclusive
O=C(NC(=S)Nc1cccc(Cl)c1N1CCCCC1)c1cccs1	HT1080 IDH1KD tx 10µM, KB-V1 MDR tox inconclusive, KB-3-1 tox inconclusive, HT1080-NT tox 3.5µM
Fc1ccc(-c2nc3c(Cl)cc(C(F)(F)F)cn3c2Cc2cccc(Cl)c2)cc1	KB-3-1 tox 23.1µM
CN1CCN(CCCNC(=O)CCCOc2cc(=O)n(C)c3ccccc23)CC1	none
CCCCOc1ccc(C(=O)C(CN2CCOCC2)c2ccccc2)cc1 (configuration not stated)	HT1080 IDH1KD tx 16.4µM, KB-V1 MDR tox inconclusive, KB-3-1 tox inconclusive, HT1080-NT tox 13µM
O=C(NC(=S)Nc1cccc(Cl)c1N1CCCCC1)c1ccco1	HT1080 IDH1KD tx inconclusive, HT1080-NT tox 11µM
O=C(Nc1ccccc1)c1ccc(Br)c(S(=O)(=O)N2CCCCC2)c1	KB-3-1 tox inconclusive (no result: HT1080 IDH1KD tx, HT1080-NT tox)
Cn1cc(C(=O)N/N=C/C(Br)=C/c2ccccc2)ccc1=O	HT1080 IDH1KD tx inconclusive, KB-3-1 tox inconclusive, HT1080-NT tox 20.6µM
Cc1ccc(C(C[N+](=O)[O-])Sc2ccc(N)cc2)cc1 (configuration not stated)	HT1080 IDH1KD tx 16.4µM, KB-V1 MDR tox inconclusive, HT1080-NT tox inconclusive
O=C(/C=C/c1ccc(Cl)cc1Cl)N(Cc1ccc(Cl)cc1)C1CCS(=O)(=O)C1 (configuration not stated)	KB-V1 MDR tox 5.8µM, KB-3-1 tox inconclusive
CCN(CC)S(=O)(=O)c1ccc2c(c1)nc(CN(C)C(=O)Nc1ccc(F)cc1)n2C	none (no result: HT1080 IDH1KD tx, HT1080-NT tox)
CC1CCc2sc3ncn4nc(C(=O)NCc5ccco5)nc4c3c2C1 (configuration not stated)	KB-V1 MDR tox 6.51µM
Cc1ccc(Cl)cc1OCC(=O)NCCOC(=O)Nc1sc(=S)n(C)c1C	KB-V1 MDR tox 13µM, KB-3-1 tox inconclusive
Nc1nc(=S)[nH]c2c1C1(CCCCC1)Cc1ccccc1-2	KB-V1 MDR tox 23µM, KB-3-1 tox inconclusive
Cc1ccc(N(CC(=O)NCCSc2ccccc2)S(=O)(=O)c2ccc(F)cc2)cc1	none (no result: HT1080 IDH1KD tx, HT1080-NT tox)
COc1ccccc1CN(C)C(=O)c1cc(C)nc2ccccc12	KB-V1 MDR tox inconclusive, KB-3-1 tox inconclusive
Cc1ccc(CNC(=O)C2CCC(CNS(=O)(=O)c3ccc(C)cc3)CC2)cc1 (configuration not stated)	KB-V1 MDR tox inconclusive (no result: HT1080 IDH1KD tx, HT1080-NT tox)
CCCCCCCOC(=O)C1=C(C)Nc2ncnn2C1c1cccs1 (configuration not stated)	KB-V1 MDR tox inconclusive
O=C(CSC(=S)N1CCSCC1)c1ccc(Cl)cc1	KB-V1 MDR tox 9.2µM, KB-3-1 tox 8.2µM
CN(Cc1ccc(Br)s1)C(=O)CNC(=O)c1ccc2c(c1)OCO2	KB-V1 MDR tox 21µM
O=c1cc(-c2ccccc2)oc2ccccc12	none
Clc1ccc(/C=C\c2nccc3c2[nH]c2ccccc23)cc1	HT1080 IDH1KD tx 18µM, KB-V1 MDR tox inconclusive, HT1080-NT tox 21µM
Cc1cc(C)cc(OCC(=O)OCC(=O)NC2CCCCCCC2)c1	none
Cc1c(C(=O)OC(C)C)sc(NC(=O)C2c3ccccc3Oc3ccccc32)c1C(=O)OC(C)C	KB-3-1 tox inconclusive (no result: HT1080 IDH1KD tx, HT1080-NT tox)
Cc1cc(S(=O)(=O)Nc2ccc3c(c2)n(C)c(=O)n3C)ccc1F	KB-3-1 tox inconclusive
COc1cccc(NC2=Nc3cccc4cccc2c34)c1	KB-V1 MDR tox 13µM
Cc1ccc(CNC(=O)C(=O)NCC2CCCN2S(=O)(=O)c2cccs2)cc1 (configuration not stated)	KB-V1 MDR tox 9.2µM
CC1CCCCN1CCCNC(=O)c1sc2ncccc2c1-n1cccc1 (configuration not stated)	none (no result: HT1080 IDH1KD tx, HT1080-NT tox)
C[n+]1c(/C=C/c2ccc(N)cc2)sc2ccccc21	none (no result: HT1080 IDH1KD tx, HT1080-NT tox)
Cc1ccc(CSC2=Nc3ccccc3C3=NC(CCC(=O)NC4CCCCC4)C(=O)N23)cc1 (configuration not stated)	KB-3-1 tox inconclusive (no result: HT1080 IDH1KD tx, HT1080-NT tox)
COc1ccc2cc(CNc3ccc(C)cc3)c(=O)n(CC(=O)Nc3cccc(Cl)c3C)c2c1	none (no result: HT1080 IDH1KD tx, HT1080-NT tox)
